Screening results from PubChem.
Sm TGR block – inhibitors of Schistosoma mansoni thioredoxin glutathione reductase | actives 3% (n = 360,000) | AID 485364 | Potency, µM (series often up to 114 µM), hits mostly inhibitors | purified TGR, DTNB reduction, TNB absorbance 405 nm; also: nearly all actives have a fitted effect of over 60% in size
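TGR 20 nM + NADPH 100 uM (dispensed conc.), cpd preinc 15 min RT; start with NADPH (500 uM addition) then DTNB (15 mM addition). Kinetic TNB absorbance, 405 nm filter. Four-parameter Hill fit across titration.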
Pf growth 48h – inhibits P. falciparum growth in the first generation, 48 h | P. falciparum luciferase growth in erythrocytes, 48 h | AID 504832 | actives 5.9% (n = 310,000) | Potency, µM (series often up to 28.7 µM), usual class: inhibitors
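Erythrocytes infected with P. falciparum carrying an integrated firefly luciferase reporter (2% hematocrit, 0.1% parasitemia final) were exposed to compounds in RPMI 1640 with 0.5% Albumax at 37 C, 5% CO2. Growth inhibition was scored as reduced luminescence.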
FBPA Giardia inh – Giardia lamblia aldolase inhibition; purified Giardia FBPA; Potency, µM (highest dose often 59.6 µM), most hits filed as inhibitors; actives 0.71% (n = 290,000); AID 2451; A8B2U2; also: nearly all actives have a fitted effect of over 55% in size
Target sequence (A8B2U2 whole entry, looked up): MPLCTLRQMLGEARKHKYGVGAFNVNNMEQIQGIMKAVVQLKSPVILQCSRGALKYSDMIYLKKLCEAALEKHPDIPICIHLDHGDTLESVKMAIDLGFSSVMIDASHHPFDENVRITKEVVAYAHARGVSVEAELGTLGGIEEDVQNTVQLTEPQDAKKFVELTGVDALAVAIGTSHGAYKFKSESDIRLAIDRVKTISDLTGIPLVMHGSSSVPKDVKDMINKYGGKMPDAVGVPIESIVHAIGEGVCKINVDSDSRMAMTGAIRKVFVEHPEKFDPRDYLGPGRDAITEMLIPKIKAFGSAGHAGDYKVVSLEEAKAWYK
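Giardia FBPA (40 nM reagent) was preincubated 10 min at RT with compound (up to 57.5 uM final), then substrate plus GAPDH/TPI/NAD/arsenate coupling system with diaphorase/resazurin was added; resorufin fluorescence (525/598 nm) was read after 20 min.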
HCMV inh – human cytomegalovirus inhibition. HFF cells, HCMV-luciferase reporter, 72 h; active compounds read low. AID 1259415. activity change, negative = inhibition, % at 57.5 µM. actives 4.5% (n = 410,000); in the data active = activity change below about -60%; inconclusive = no clear call, values can overlap the other calls; inactive = above about -39%
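Screen run at 2 compound doses on HFFs infected with reporter HCMV, MOI 1 PFU/cell. Luciferase activity from cell lysates at 72 h post infection gave inhibition relative to buffer-only and Salinomycin wells.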
Pf growth 96h – P. falciparum growth inhibition at 96 hour, primary screen for plastid delayed-death inhibitors; Potency, µM (top dose mostly 28.7 µM), hits mostly inhibitors; P. falciparum luciferase reporter growth, 96 h; actives 6.9% (n = 320,000)
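Luminescence readout: decreased luciferase signal marks inhibited growth of reporter-expressing P. falciparum in infected red cells (2% hematocrit, 0.05% parasitemia final), exposed to compound two generations (96 h, 37 C, 5% CO2).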
Hits are given with their value; – = inactive; ? = inconclusive; · = no result given; ! = not confirmed by another sample; [ ] = remark or other dose. Shown are actives, neighbours in structure and some others; about 14% of the full set was active somewhere. Unless noted, calls follow the shape of the dose curve; as a rule, active = well fitted curve in the direction sought with a large enough effect; inconclusive = small, poorly fitted or top-dose-only effect, or another doubt; inactive = no such curve, though single readings can be large; an effect the other way counts as inactive or inconclusive.

SMILES	Sm TGR block	Pf growth 48h	FBPA Giardia inh	HCMV inh	Pf growth 96h
CC(C)CNC(=O)Cn1c(=O)c2c(ncn2CC(C)C)n(Cc2ccccc2)c1=O	–	?	–	-66.9	?
Cc1cccc(CN2CCN(C(C)C(=O)NC(C)c3ccccc3)CC2)c1 (centres undefined)	–	–[0.00184 µM]	?	–	–
CCN1C(=O)/C(=C2/Sc3ccc(OC)cc3N2C)SC1=Nc1ccc(OC)cc1	–	–	–	–	9.3µM
OCCC1CN(Cc2ccon2)CCN1CCc1ccccc1 (centres undefined)	–	–	–	–	13µM
COc1cccc(C(NC(C)=O)c2nc(-c3cccc4cccnc34)cs2)c1 (centres undefined)	·	·	·	–	·
O[C@H]1CN(CC2CCCCC2)[C@@H](c2ccc(Cl)cc2)C[C@@H]1n1cc(C2CC2)nn1	·	·	·	-71	·
COC(=O)c1ccc([C@H]2Nc3ccc(S(=O)(=O)Nc4cccc(C)c4)cc3[C@H]3C=CC[C@H]32)cc1	25µM	·	·	–	·
CCCCn1c(N)c(N(CC(C)C)C(=O)c2cc(-c3ccc(OC)cc3)nc3ccccc23)c(=O)[nH]c1=O	·	·	·	–	·
CS(=O)(=O)N(CC(=O)N1CCN(c2cccc(Cl)c2)CC1)C1CCCCC1	–	–	–	–	·
COc1ccc2nc(Cl)c(C3CC(c4ccco4)=NN3C(=O)CCCC(=O)O)cc2c1 (centres undefined)	8.91µM	?	–	–	–
COC(=O)c1ccccc1O	·	–	·	·	–
O=C(c1ccc(-c2cc(O)c3ncccc3c2)cc1)N1CCNCC1	–	9.28µM	·	–	9.28µM
CCc1ccc2[nH]c(=O)c(CN(Cc3ccccc3)Cc3nnnn3Cc3ccco3)cc2c1	?	9.28µM	–	–	–
O=C(NCCc1ccccc1)C1c2ccccc2C(=O)N1Cc1cccs1 (centres undefined)	–	–	–	?	?
CCCn1cc(CN2CCC(n3nccc3NC(=O)c3ccc4c(c3)OCO4)CC2)c(C)n1	–	–	–	–	9.3µM
N#Cc1c(NC(=O)C2CCCO2)sc2c1CCCCCC2 (centres undefined)	–	–	–	–	–
COc1ccc(C)cc1NC(=O)c1ccc([N+](=O)[O-])cc1[N+](=O)[O-]	–	–	–	–	?
Cc1cc(Br)ccc1NC(=O)CSc1c2c(nc3ccccc13)CCC2	–	·	·	-95.5	·
Cc1ccc(S(=O)(=O)N(c2cccc(C(F)(F)F)c2)C2C=CS(=O)(=O)C2)cc1 (centres undefined)	–[11.4 µM]	·	–	–	16.5µM
Cc1ccc(Cl)cc1NC(=O)C(NS(=O)(=O)c1cccs1)c1ccccc1 (centres undefined)	–	–	–	-70	?
COCCNC(=O)C1(C)CCCN(C(=O)c2ccc(C(=O)OC)cc2)C1 (centres undefined)	·	·	·	–	·
CC(C)c1ccc(C(=O)NC(=S)Nc2ccc3[nH]c(=O)[nH]c3c2)cc1	–	–	–	–	–
CN(CC(=O)Nc1cc(Cl)ccc1-n1cncn1)Cc1ccccc1N1CCOCC1	·	·	·	–	·
CN1C(=O)N(C)C(=O)C2(Cc3cc(NC(=O)c4ccccc4)ccc3N3CCCC32)C1=O (centres undefined)	?	9.28µM	–	–	10.4µM
O=C(CCNS(=O)(=O)c1ccccc1)NCC1CCCCC1	–	–	·	–	–
SMILES	Sm TGR block	Pf growth 48h	FBPA Giardia inh	HCMV inh	Pf growth 96h
O=C(CC(Nc1ccc(F)cc1)C(=O)OCC(=O)c1cccs1)c1ccccc1 (centres undefined)	8.91µM	–	–	–	–
CCCN1C=CC(=C2C(=O)c3ccccc3C2=O)C=C1	–	–	–	-98.5	–
CCc1ccccc1NC(=O)CN1C(=O)C2CCCN2c2ncc(Cl)cc21 (centres undefined)	–	?	–	–	–
CC(C)c1ccc(-c2nc3ccccc3s2)cc1	–	–	–	-95	?
COCC(C)n1c(SCC(=O)Nc2sccc2C(N)=O)nc2ccccc2c1=O (centres undefined)	–	9.3µM	·	–	?
Cc1cccc(C)c1OCC(=O)Nc1ccc(N2CCOCC2)cc1	–	?	–	–	1.47µM
COCCn1cnc2c(c1=O)c1nc3ccccc3nc1n2/N=C/c1ccco1	44.7µM	–	–	–	–
CCCCN(C(=O)c1cc(-c2ccc(F)cc2)nc2ccccc12)c1c(N)n(CCCC)c(=O)[nH]c1=O	–	?	·	–	7.4µM
CSc1ccc(CN(C)CC(=O)Nc2c(F)cccc2F)cc1	–	–	19.9µM	–	–
COC(=O)c1cc2oc3ccccc3c2n1CC(=O)Nc1ccc(C)cc1Cl	–	·	·	–	·
Cc1cc(=O)oc2cc(OCCCC[n+]3ccccc3)ccc12	–	5.22µM	–	–	?
CCN(CC)c1ccc(NC(=O)COc2ccc(C#N)cc2)cc1S(=O)(=O)Nc1ccc(OC)cc1	–	?	–	–	10.4µM
CCN(CC)CCCNC(=O)c1ccc2c(c1)N(Cc1c(F)cccc1Cl)C(=O)c1ccccc1S2	–	·	·	-98	·
O=c1[nH]c2cc([N+](=O)[O-])c(NCCO)c([N+](=O)[O-])c2[nH]1	–	–	–	–	–
CCOC(=O)Nc1ccc(N2CCOCC2)c(S(=O)(=O)N2CCOCC2)c1	–	–	–	–	–
Cc1cccn2c(=O)c3c(nc12)N1CCc2ccccc2C1C1(C3)C(=O)NC(=O)N(C)C1=O (centres undefined)	–	13.1µM	–	–	·
Cc1ccc(CC(=O)Nc2nncs2)cc1	–	?	–	–	–
Cc1cccc(CSCCNC(=O)CCSc2ccccc2)c1	–	–	–	–	?
CCCCCC(C)N (centres undefined)	·	?	–	·	12µM
O=S(=O)(NC1CCCCC1N1CCN(c2cccc(Cl)c2)CC1)c1ccccc1 (centres undefined)	–	15µM	–	·	–
N[C@@H](C(=O)O)c1ccc(C(=O)O)c(C(=O)O)c1	·	·	–	·	·
Cn1cnc(S(=O)(=O)N2CCCC(C(=O)NCc3ccc(F)cc3)C2)c1 (centres undefined)	–	·	·	–	·
COc1ccc(C(=O)N2C[C@H]3C[C@@H](C2)c2cccc(=O)n2C3)cc1OC	–	–	–	–	–
C#CCNC(=O)C1CCN(c2cc(C)nc(-c3ccccc3)n2)CC1	·	–	–	-95	?
Cc1cc(N2CCCCC2)ccc1C=C1C(=O)N(C)C(=S)N(C)C1=O	7.08µM	–	–	–	–
Oc1c(Cl)cc(Cl)c2cccnc12	16µM	8.5µM	?	-99	4.3µM!
CCOCc1cc(CN2CCN(c3ccccc3OC)CC2)c(O)c2ncccc12	?	·	·	-98	·
CCCN(CC1CC1)c1cc2c(c3c1ccn3C)C1CCC2O1 (centres undefined)	·	·	·	–	·
